These results are taken from PubChem BioAssay (Tox21).

For experiment [1], the target named is Progesterone receptor (Homo sapiens) (UniProt P06401). Kind of experiment: qHTS assay to identify small molecule antagonists of the progesterone receptor (PR) signaling pathway (AID 1346795; active = well fitted inhibition curve with a large enough effect in the signal ratio in the repeat runs, not every such curve was filed as active; the % refers to the signal ratio; also: potency is read from the fitted curve at half-maximal effect). In a few lines:
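Stimulus R5020 at 1 nM final; cells HEK293T PR-UAS-bla; medium with 2% charcoal-stripped FBS; compound exposure 16 hr at 37C, 5% CO2; detection by FRET beta-lactamase substrate, 2 hr, room temperature.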
In general terms: qHTS replaces the single test concentration by a dilution series.

Experiment [2] is described as follows: qHTS assay to identify small molecule antagonists of the progesterone receptor (PR) signaling pathway - cell viability counter screen (AID 1346798). Also: nearly all actives have a fitted effect of over 50% in size. Also: potency is read from the fitted curve at half-maximal effect. As to activity change, negative = cytotoxicity: series mostly up to about 92 µM. In a few lines:
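In the same plates used for the beta-lactamase readout, cell viability of compound- and R5020-treated PR-UAS-bla HEK293T cells (16 hr, 37C) was assessed by CellTiter-Glo luminescence.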

Experiment [3] can be described thus: qHTS assay to identify small molecule antagonists of the TGF-beta/Smad signaling pathway - cell viability counter screen (AID 1346824). Also: nearly all actives have a fitted effect of over 50% in size. In a few lines: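 SBE-bla HEK 293T cells, incubated overnight, then compound plus 0.25 ng/mL TGF-beta1 (stock added) for 5 hr at 37 C. Viability was read in the same wells by CellTiter-Glo luminescence after 30 min at room temperature.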

A short description of experiment [4]: qHTS assay to identify small molecule agonists of the TGF-beta/Smad signaling pathway - cell viability counter screen (AID 1346829). Also: top concentration of the series differs between compounds; nearly all actives have a fitted effect of over 45% in size. In a few lines: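 Tox21 qHTS format: SBE-bla HEK 293T cells treated with DMSO-dissolved compounds for 5 hr; CellTiter-Glo luminescence after 30 min at room temperature.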
Experiment [5] in a line: qHTS assay to identify small molecule agonists of the TGF-beta/Smad signaling pathway (AID 1346859; active = well fitted activation curve with a large enough effect in the signal ratio in the repeat runs, not every such curve was filed as active; the % refers to the signal ratio; also: series mostly up to about 77 µM). In a few lines: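 Screening used HEK 293T SBE-bla cells at 4,000/well. Test agents: 5 hr, 37 C. Detection: FRET substrate, 2 hr RT, then excitation 405 nm with emissions at 460 and 530 nm.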
Experiment [6] can be described thus: Human pregnane X receptor (PXR) small molecule agonists, qHTS cell viability counter screen (AID 1346977). Also: nearly all actives have a fitted effect of over 50% in size. Also: potency is read from the fitted curve at half-maximal effect. In a few lines:
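In each well, the PXR reporter HepG2 line was checked for viability: CellTiter-Fluor reagent added 23hr post-dosing, fluorescence read after 1hr incubation at 37C.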

The nature of experiment [7]: Caspase-3/7 induction in HepG2 cells by small molecules, qHTS assay (AID 1346978). Also: nearly all actives have a fitted effect of over 15% in size. In a few lines:
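Wild-type HepG2 cells, 2,000/well, settled 5 hr at 37 C and 5% CO2, then compound-treated for 17 hr; caspase-3/7 activity read by luminescent Caspase-Glo 3/7 after 30 min at room temperature.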

Experiment [8] addresses Thyrotropin-releasing hormone receptor (Homo sapiens) (UniProt P34981). Kind of experiment: qHTS assay to identify small molecule antagonists of the thyrotropin-releasing hormone receptor (TRHR) signaling pathway (AID 1346877; active = well fitted inhibition curve with a large enough effect in the repeat runs, not every such curve was filed as active; also: series mostly up to about 51 µM). In a few lines:
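Kinetic fluorescence (3 min, 1 s resolution) following stimulation with TRH at 1 nM final; HEK293 cells bearing human TRHR; 5 min compound preincubation at RT; concentration-response over 15 points, triplicates.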

The target is the same in experiment [9]. In words: qHTS assay to identify small molecule agonists of the thyrotropin-releasing hormone receptor (TRHR) signaling pathway (AID 1346891; calls by dose curve; also: series mostly up to about 58 µM). In a few lines:
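Readout was intracellular calcium fluorescence in TRHR-Hek293 cells. Cells were incubated 18 h, dye-loaded 2 h at 37 °C, and treated with compound in agonist mode.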

SMILES strings stand for the structures. Values joined by “and” are separate entries in the source; they are usually repeats but may differ in a detail not shown here. Equal entries are not always repeated. Values without a mark were called inactive. Inconclusive results are not listed. Active and inactive are the calls of the source. Unless noted, calls follow the shape of the dose curve; as a rule, active = well fitted curve in the direction sought with a large enough effect in the repeat runs; inconclusive = weak or mixed curves; inactive = no such curve, though single readings can be large; an effect the other way counts as inactive or inconclusive.
% is scaled to controls: 0 for no effect and ±100 for the full control effect.

Sequence of Progesterone receptor (Homo sapiens) (P06401 whole entry, looked up): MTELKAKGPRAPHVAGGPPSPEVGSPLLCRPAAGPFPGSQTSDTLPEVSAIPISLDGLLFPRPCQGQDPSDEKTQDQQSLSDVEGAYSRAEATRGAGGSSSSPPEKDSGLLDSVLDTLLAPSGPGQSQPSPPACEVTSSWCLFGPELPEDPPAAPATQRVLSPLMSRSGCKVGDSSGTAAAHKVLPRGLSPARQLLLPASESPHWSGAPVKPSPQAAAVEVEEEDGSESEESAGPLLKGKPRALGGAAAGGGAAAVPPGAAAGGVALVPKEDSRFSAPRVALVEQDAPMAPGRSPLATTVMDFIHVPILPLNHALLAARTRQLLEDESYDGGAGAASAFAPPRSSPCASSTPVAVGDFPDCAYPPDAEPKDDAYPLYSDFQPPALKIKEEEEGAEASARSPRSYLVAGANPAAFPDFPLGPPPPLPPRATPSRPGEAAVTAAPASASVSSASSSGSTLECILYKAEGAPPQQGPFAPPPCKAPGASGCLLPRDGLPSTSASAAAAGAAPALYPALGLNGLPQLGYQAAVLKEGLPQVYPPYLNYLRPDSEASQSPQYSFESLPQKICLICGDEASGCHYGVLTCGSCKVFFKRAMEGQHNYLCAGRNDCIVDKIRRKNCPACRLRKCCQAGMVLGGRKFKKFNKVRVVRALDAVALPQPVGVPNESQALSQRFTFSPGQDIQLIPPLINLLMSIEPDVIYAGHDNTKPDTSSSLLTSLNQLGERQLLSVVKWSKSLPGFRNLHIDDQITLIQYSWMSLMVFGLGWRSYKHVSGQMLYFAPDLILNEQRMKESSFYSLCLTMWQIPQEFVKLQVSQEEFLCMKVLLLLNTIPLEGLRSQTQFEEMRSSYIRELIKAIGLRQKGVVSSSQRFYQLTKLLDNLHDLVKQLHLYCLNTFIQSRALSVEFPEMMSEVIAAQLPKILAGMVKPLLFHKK
Sequence of Thyrotropin-releasing hormone receptor (Homo sapiens) (P34981 whole entry, looked up): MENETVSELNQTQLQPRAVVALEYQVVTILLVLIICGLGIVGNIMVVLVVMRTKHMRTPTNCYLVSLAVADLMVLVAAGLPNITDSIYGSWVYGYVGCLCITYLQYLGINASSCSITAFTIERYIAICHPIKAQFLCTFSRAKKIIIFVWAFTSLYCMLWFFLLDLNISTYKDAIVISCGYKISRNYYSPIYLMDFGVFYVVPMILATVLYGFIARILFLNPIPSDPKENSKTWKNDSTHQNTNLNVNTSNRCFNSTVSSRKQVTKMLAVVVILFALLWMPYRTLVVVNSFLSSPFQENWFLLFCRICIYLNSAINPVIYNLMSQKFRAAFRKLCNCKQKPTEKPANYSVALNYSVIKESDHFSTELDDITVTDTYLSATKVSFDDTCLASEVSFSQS

As to `CCCCCCCOC(=O)c1ccc(O)cc1`, the Potency in [1] was 24.4 µM (active) and 38.6 µM (active). Further, the Potency entry in [2], in experiment [3], in experiment [4], in [5] and in experiment [6] was “inactive” throughout.
On to `CCCCCCCC(C)=O`, for which the Potency entry in [1], in [2], in experiment [3], in experiment [4], in [5] and in experiment [6] was “inactive” throughout. For the same molecule, the Potency entry in [7] is “inactive”.
For the molecule `CCCCNc1c(C(=O)OCC)c(C)nc2c1cnn2CC`, the Potency in experiment [1] is 26.6 µM (active). Further, the Potency entry in experiment [2], in experiment [3], in experiment [4], in experiment [5], in experiment [6] and in [7] was “inactive” throughout.
Take `OCCCCl`: the Potency result in [1], in experiment [2], in [3], in [4], in experiment [5] and in experiment [8] was “inactive” in each case. Besides, the Potency result in experiment [9], in [6] and in [7] was “inactive” in each case.
Consider `CCOC(OCC)C(=O)c1ccccc1`, for which the Potency result in [1], in experiment [2], in experiment [3], in experiment [4], in experiment [5] and in experiment [9] was “inactive” in each case. The Potency entry in experiment [6] and in experiment [7] was “inactive” throughout.
For `CC1=CCC(=O)O1`, the Potency result in experiment [1], in experiment [2], in experiment [3], in experiment [4], in [5] and in [6] was “inactive” throughout. For the same molecule, the Potency result in [7] was “inactive”.
With `COc1cccc(O)c1`, the Potency result in experiment [1], in [2], in experiment [3], in experiment [4], in experiment [5] and in experiment [8] was “inactive” in each case. Further, the Potency result in [9], in experiment [6] and in [7] was “inactive” in each case.
Turning to `Cc1cccc(Br)c1`, the Potency in experiment [1] is 10.9 µM (active); in experiment [2], 54.8 µM (active). For the same molecule, the Potency result in [3], in [4], in [5] and in experiment [7] was “inactive” throughout.
Turning to `C(=C/c1ccccc1)/c1ccccc1`, the Potency result in experiment [1], in [2], in experiment [3], in experiment [4], in experiment [5] and in experiment [8] was “inactive” in each case. Besides, the Potency result in [9], in [6] and in experiment [7] was “inactive” each time.
For `Cn1cnc2ncnc(N)c21`, the Potency result in [1], in experiment [2], in [3], in experiment [4], in experiment [5] and in [8] was “inactive” each time. For the same molecule, the Potency result in experiment [9], in [6] and in experiment [7] was “inactive” each time.
With `Cc1cccc(C)n1`, the Potency result in [1], in experiment [2], in [3], in experiment [4], in [5] and in [6] was “inactive” each time. In addition, the Potency entry in [7] is “inactive”.
For the molecule `CC1(C)C(=O)N(Br)C(=O)N1Br`, the Potency entry in [1], in [2], in experiment [3], in experiment [4], in experiment [5] and in [6] was “inactive” each time. Besides, the Potency result in experiment [7] was “inactive”.
On to `O=S(=O)(O)CCCN1CCOCC1`, for which the Potency result in [1], in [2], in [3], in experiment [4], in [5] and in [8] was “inactive” each time. Moreover, the Potency result in experiment [9] and in [7] was “inactive” each time.
As for `Cc1cc(C)c(C=O)c(C)c1`, the Potency entry in experiment [1], in experiment [2], in experiment [3], in [4], in [5] and in [8] was “inactive” each time. Besides, the Potency result in experiment [9], in [6] and in [7] was “inactive” in each case.
In the case of `C[Si](C)O[Si](C)C`, the Potency entry in experiment [1], in experiment [2], in experiment [3], in experiment [4], in experiment [5] and in experiment [7] was “inactive” each time.
Regarding `CC(C)=CCCC(C)CCOC(=O)C(C)C` (configuration not stated), the Potency entry in experiment [1], in experiment [2], in experiment [3], in [4], in [5] and in experiment [8] was “inactive” each time. The Potency entry in experiment [9], in [6] and in experiment [7] was “inactive” in each case.
On to `CN(C)CCN1CCOCC1`, for which the Potency result in [1], in [2], in experiment [3], in experiment [4], in experiment [5] and in [8] was “inactive” throughout. Further, the Potency result in experiment [9] and in [7] was “inactive” in each case.
As for `O=C=NCc1cccc(CN=C=O)c1`, in experiment [1], the activity change, negative = inhibition is 0.417% [at 18.9 µM]. Further, the figures for the activity change, negative = cytotoxicity in [2], in experiment [4] and in experiment [6] were -11.8% [at 18.9 µM], -12.3% [at 15.8 µM] and 4.21% [at 19 µM], respectively. Also, the viability change, negative = cytotoxic in experiment [3] is -4.21% [at 15.8 µM]. In addition, the activity, negative = inhibition in experiment [8] was 1.76% [at 10.5 µM]. Also, the activation in experiment [9] is -0.119% [at 11.8 µM]. The caspase activation in experiment [7] is -0.106% [at 19 µM].
`O=C(O)c1cccc(Cl)n1`: the Potency result in [1], in experiment [2], in experiment [3], in experiment [4], in experiment [5] and in [8] was “inactive” throughout. For the same molecule, the Potency result in experiment [9], in [6] and in [7] was “inactive” throughout.
On to `CCOC(=O)CC(C)O` (configuration not stated), for which the Potency result in experiment [1], in experiment [2], in experiment [3], in experiment [4], in experiment [5] and in experiment [7] was “inactive” in each case.
Regarding `CCCSS/C(CCO)=C(\C)N(C=O)Cc1cnc(C)nc1N`, the Potency entry in [1], in experiment [2], in experiment [3], in experiment [4], in [5] and in [8] was “inactive” in each case. Moreover, the Potency entry in experiment [9] and in experiment [7] was “inactive” throughout.
In the case of `CCC(C)C(=O)OC` (configuration not stated), the Potency entry in [1], in [2], in experiment [3], in experiment [4], in [5] and in experiment [8] was “inactive” throughout. Besides, the Potency entry in experiment [9], in [6] and in [7] was “inactive” throughout.
Take `ClC/C=C\CCl`: the Potency entry in experiment [1], in experiment [2], in [3], in experiment [4], in experiment [5] and in experiment [8] was “inactive” each time. Also, the Potency entry in [9], in experiment [6] and in experiment [7] was “inactive” in each case.
Take `CNC(=O)c1cc(Oc2ccc(NC(=O)Nc3ccc(Cl)c(C(F)(F)F)c3)cc2)ccn1`: the figures for the Potency in experiment [1], in [2] and in experiment [6] were 11.9 µM (active), 33.5 µM (active) and 23.7 µM (active), respectively. Moreover, the Potency result in [4], in experiment [5], in experiment [8] and in [9] was “inactive” each time.
